Measurements taken from the supplement of paper PMC9446081.
The campaign covered roughly 39,000 compounds. About 220 (0.56%) showed activity. Shown is part of a subset that was picked to be rich in actives.

tested on: Escherichia coli K-12 BW25113; assay: relative growth (OD600 normalised to plate interquartile mean) (fraction); higher = less growth inhibition, active = 0.2 or less; conditions: 50 µM; LB; incubation time: overnight (16-24 h)
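Also: Wild-type cells incubated without shaking, value is the mean of two biological replicates.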

SMILES | relative growth
COc1c(N2CC3CCCNC3C2)c(F)cc2c(=O)c(C(=O)O)cn(C3CC3)c12.Cl (stereo not drawn) | 0.0459 (active)
NC1(C(=O)O)CC1 | 0.988 (inactive)
CCCCCCCCCCCCCCCC(=O)OC[C@H](NC(=O)C(Cl)Cl)[C@H](O)c1ccc([N+](=O)[O-])cc1 | 0.604 (inactive)
CCc1nc2c(OCC(=O)c3ccc(Cl)cc3Cl)cccn2c1N(C)C(=O)COc1ccccc1 | 1.02 (inactive)
CN(C)CCC=C1c2ccccc2COc2ccc(CC(=O)O)cc21.Cl | 0.0442 (active)
NC[C@H]1OB(O)c2c(OCCO)ccc(Cl)c21 | 0.982 (inactive)
O=C(C[C@@H]1C=C[C@H](NC(=O)c2cnccn2)[C@H](CO)O1)NCc1ccccc1F | 1.03 (inactive)
Cc1cn([C@@H]2C[C@@H](O)[C@H](CO)O2)c(=O)[nH]c1=O | 0.991 (inactive)
CO[C@H]1CN(C)C(=O)c2cc(NC(C)=O)ccc2OC[C@@H](C)N(S(=O)(=O)c2cn(C)cn2)C[C@@H]1C | 1.01 (inactive)
Nc1ncn(C2OC(CO)C(O)C2O)c(=O)n1 (stereo not drawn) | 0.05 (active)
COc1ccc(NC(=O)N(C)C[C@@H]2OCCCC[C@H](C)Oc3ccc(NS(=O)(=O)c4cccs4)cc3C(=O)N([C@H](C)CO)C[C@H]2C)cc1 | 0.941 (inactive)
COC[C@H]1CN(C(=O)c2cccc(OC)c2)N1 | 1.01 (inactive)
CCC(C)C1NC(=O)C(CCNCS(=O)(=O)[O-])NC(=O)C(NC(=O)C(CCNCS(=O)(=O)[O-])NC(=O)C(NC(=O)C(CCNCS(=O)(=O)[O-])NC(=O)CCCCC(C)C)C(C)O)CCNC(=O)C(C(C)O)NC(=O)C(CCNCS(=O)(=O)[O-])NC(=O)C(CCNCS(=O)(=O)[O-])NC(=O)C(C(C)CC)NC1=O.[Na+].[Na+].[Na+].[Na+].[Na+] (stereo not drawn) | 0.0529 (active)
C[C@H](CO)N1C[C@H](C)[C@@H](CN(C)S(C)(=O)=O)OCc2cnnn2CCCC1=O | 1.07 (inactive)
CC(=O)NCC1CN(c2ccc(N3CCOCC3)c(F)c2)C(=O)O1 (stereo not drawn) | 0.701 (inactive)
Cc1cc(O)c(C(=O)NC(C(=O)NC2C(=O)N3C(C(=O)O)=C(CSc4nnnn4C)CSC23)c2ccc(O)cc2)cn1 (stereo not drawn) | 0.0416 (active)
O=C(C[C@H]1C[C@H]2c3cc(NC(=O)Nc4ccc(C(F)(F)F)cc4)ccc3O[C@H]2[C@H](CO)O1)NCc1ccc(Cl)cc1 | 0.973 (inactive)
Cc1cn([C@H]2C[C@H](F)[C@@H](CO)O2)c(=O)[nH]c1=O | 0.276 (inactive)
